# Measured values reported in the supplement of paper PMC9942566.
# ± gives the standard deviation of the averaged measurements.
# Tested on: Serratia marcescens K904 PosmB-luxCDABE reporter (pMQ747)
# Assay: PosmB-lux reporter fold induction (RLU/OD600 relative to no-compound control), highest over Biolog concentrations; higher = stronger Rcs reporter activation
# Conditions: wild type K904; 4 h
# Experimental: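 Serratia marcescens K904 (wild type) or its isogenic ΔrcsB mutant, carrying the Rcs-dependent PosmB-luxCDABE reporter plasmid pMQ747, was grown in LB at OD600 0.1 in Biolog Phenotype MicroArray plates PM11-20 for 4 h at 30-32°C. Each compound is present at 3-4 proprietary concentrations (not stated); per the Fig. S1 legend the value given is the highest fold over those wells. Three independent trials.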
row,SMILES,PosmB-lux reporter fold induction
1,"CC1(C)S[C@@H]2[C@H](NC(=O)COc3ccccc3)C(=O)N2[C@H]1C(=O)O.CN(C)[C@@H]1C(O)=C(C(=O)NCN2CCN(CCO)CC2)C(=O)[C@@]2(O)C(O)=C3C(=O)c4c(O)cccc4[C@@](C)(O)[C@H]3C[C@@H]12 [Penimepicycline] (Biolog plate: PM12, well positions: B5-8)",3.22 ± 1.1
2,"O=C1OC(CN2CCOCC2)CN1/N=C/c1ccc([N+](=O)[O-])o1 (stereo not given) [Furaltadone] (Biolog plate: PM14, well positions: A5-8)",1.52 ± 0.2
3,"CCc1cc(C(N)=S)ccn1 [ethionamide] (Biolog plate: PM17, well positions: B9-12)",0.853 ± 0.16
4,"O=C1C=C(O)C(=O)c2ccccc21 [lawsone] (Biolog plate: PM19, well positions: E9-12)",1.63 ± 0.34
5,"Cc1cc(O)cc(C)c1Cl [chloroxylenol] (Biolog plate: PM16, well positions: H5-8)",2.08 ± 0.6
6,"Cc1nnc(SCC2=C(C(=O)O)N3C(=O)[C@@H](NC(=O)Cn4cnnn4)[C@H]3SC2)s1 [Cefazolin] (Biolog plate: PM11, well positions: E1-4)",1.18 ± 0.073
7,"O=C(O)CN(CCN(CC(=O)O)CC(=O)O)CC(=O)O (Biolog plate: PM15, well positions: B5-8)",1.66 ± 0.13
8,"O=C1CN(/N=C/c2ccc([N+](=O)[O-])o2)C(=O)N1 [Nitrofurantoin] (Biolog plate: PM14, well positions: E5-8)",2.33 ± 0.28
9,"CSc1ccc2c(c1)N(CCC1CCCCN1C)c1ccccc1S2 (stereo not given) [thioridazine] (Biolog plate: PM20, well positions: C1-4)",0.902 ± 0.17
10,"O=c1[nH]c(=O)n([C@H]2C[C@H](O)[C@@H](CO)O2)cc1C(F)(F)F [trifluorothymidine] (Biolog plate: PM18, well positions: B1-4)",1.81 ± 0.69
11,"NCC[C@H](O)C(=O)N[C@@H]1C[C@H](N)[C@@H](O[C@H]2O[C@H](CN)[C@@H](O)[C@H](O)[C@H]2O)[C@H](O)[C@H]1O[C@H]1O[C@H](CO)[C@@H](O)[C@H](N)[C@H]1O [Amikacin] (Biolog plate: PM11, well positions: A2-4)",1.4 ± 0.2
12,"[Na+].[Na+].[O]=[W](=[O])([O-])[O-] [sodium tungstate] (Biolog plate: PM17, well positions: E9-12)",1.69 ± 0.46
13,"OB(O)O [Boric acid] (Biolog plate: PM14, well positions: C1-4)",1.77 ± 1.2
14,"NO [hydroxylamine] (Biolog plate: PM19, well positions: G9-12)",1.82 ± 0.33
15,"CC(C)c1nc2nc(N)nc(N)c2nc1C(C)C [2,4-Diamino-6,7-diisopropyl-pteridine] (Biolog plate: PM12, well positions: E1-4)",2.38 ± 0.48
16,"CC1(C)S[C@@H]2[C@H](NC(=O)C(C(=O)O)c3ccccc3)C(=O)N2[C@H]1C(=O)O (stereo not given in full) [Carbenicillin] (Biolog plate: PM12, well positions: A9-12)",2.2 ± 0.17
17,"[Cl][Fe]([Cl])[Cl] [ferric chloride] (Biolog plate: PM16, well positions: G5-8)",0.898 ± 0.3
18,"CN(C)C(=O)/N=N/C(=O)N(C)C [diamide] (Biolog plate: PM16, well positions: D5-8)",1.26 ± 0.35
19,"CC(C(=O)O)c1cccc(C(=O)c2ccccc2)c1 (stereo not given) [ketoprofen (an NSAID)] (Biolog plate: PM18, well positions: A2-4)",1.95 ± 0.79
20,"CN(C)[C@@H]1C(O)=C(C(N)=O)C(=O)[C@@]2(O)C(O)=C3C(=O)c4c(O)ccc(Cl)c4[C@@H](O)[C@H]3C[C@@H]12 [Demeclocycline] (Biolog plate: PM11, well positions: D5-8)",1.53 ± 0.45

row,SMILES,PosmB-lux reporter fold induction
1,"Cc1cc(C)nc(NS(=O)(=O)c2ccc(N)cc2)n1 [Sulfamethazine] (Biolog plate: PM12, well positions: D5-8)",3.6 ± 0.65
2,"Nc1ccc(S(=O)(=O)Nc2ccc(Cl)nn2)cc1 [sulfachloro-pyridazine] (Biolog plate: PM17, well positions: C5-8)",1.46 ± 0.31
3,"C[n+]1c2cc(N)ccc2cc2ccc(N)cc21.Nc1ccc2cc3ccc(N)cc3nc2c1 [Acriflavine] (Biolog plate: PM14, well positions: A2-4)",1.45 ± 0.32
4,"CO[C@H]1C[C@H](O[C@H]2[C@H](C)[C@@H](O[C@@H]3O[C@H](C)C[C@H](N(C)C)[C@H]3OC(C)=O)[C@@H](C)C[C@@]3(CO3)C(=O)[C@H](C)[C@@H](OC(C)=O)[C@@H](C)[C@@H](C)OC(=O)[C@@H]2C)O[C@@H](C)[C@@H]1OC(C)=O [troleandomycin] (Biolog plate: PM20, well positions: H9-12)",1.36 ± 0.24
5,"Nc1ccc(S(N)(=O)=O)cc1 [sulfanilamide] (Biolog plate: PM16, well positions: B5-8)",0.986 ± 0.29
6,"On1ccccc1=S [1-Hydroxy-pyridine-2-thione] (Biolog plate: PM14, well positions: C5-8)",4.06 ± 1.3
7,"CCCCCCCC[N+](C)(CCCCCCCC)CCCCCCCC [methyltrioctyl-ammonium chloride] (Biolog plate: PM19, well positions: B1-4)",1.17 ± 0.32
8,"CC1(C)S[C@@H]2[C@H](NC(=O)[C@H](N)c3ccc(O)cc3)C(=O)N2[C@H]1C(=O)O [Amoxicillin] (Biolog plate: PM11, well positions: B1-4)",2.48 ± 0.35
9,"NC(CO)C(=O)NNCc1ccc(O)c(O)c1O (stereo not given) [Benserazide] (Biolog plate: PM20, well positions: A9-12)",1.16 ± 0.17
10,"CCN1CCN(C(=O)N[C@@H](C(=O)N[C@@H]2C(=O)N3[C@@H]2SC(C)(C)[C@@H]3C(=O)O)c2ccccc2)C(=O)C1=O [Piperacillin] (Biolog plate: PM14, well positions: F5-8)",3.19 ± 1.8
11,"N[C@@H]1CONC1=O [D-Cycloserine] (Biolog plate: PM15, well positions: B1-4)",1.37 ± 0.23
12,"Oc1c(Cl)cc(Cl)c2cccnc12 [5,7-Dichloro-8-hydroxyquinoline] (Biolog plate: PM15, well positions: C1-4)",2.24 ± 0.92
13,"CC1(C)S[C@@H]2[C@H](NC(=O)[C@H](NC(=O)N3CCNC3=O)c3ccccc3)C(=O)N2[C@H]1C(=O)O [Azlocillin] (Biolog plate: PM13, well positions: B1-4)",1.96 ± 0.43
14,"Cc1cc(N)c2ccccc2[n+]1CCCCCCCCCC[n+]1c(C)cc(N)c2ccccc21 [Dequalinium chloride] (Biolog plate: PM13, well positions: A5-8)",1.23 ± 0.086
15,"CN[C@H](CC(C)C)C(=O)N[C@H]1C(=O)N[C@@H](CC(N)=O)C(=O)N[C@H]2C(=O)N[C@H]3C(=O)N[C@H](C(=O)N[C@H](C(=O)O)c4cc(O)cc(O)c4-c4cc3ccc4O)[C@H](O)c3ccc(c(Cl)c3)Oc3cc2cc(c3O[C@@H]2O[C@H](CO)[C@@H](O)[C@H](O)[C@H]2O[C@H]2C[C@](C)(N)[C@H](O)[C@H](C)O2)Oc2ccc(cc2Cl)[C@H]1O [Vancomycin] (Biolog plate: PM12, well positions: C5-8)",5.39 ± 2
16,"Cc1noc(NS(=O)(=O)c2ccc(N)cc2)c1C [sulfisoxazole] (Biolog plate: PM18, well positions: C5-8)",0.979 ± 0.2
17,"CCCCCCCCCCCC[N+](C)(C)CCCS(=O)(=O)[O-] [lauryl sulfobetaine] (Biolog plate: PM19, well positions: G1-4)",2.95 ± 1.1
18,"N=C(NCCCCCCNC(=N)NC(=N)Nc1ccc(Cl)cc1)NC(=N)Nc1ccc(Cl)cc1 [chlorhexidine] (Biolog plate: PM19, well positions: C1-4)",1.21 ± 0.081
19,"C1COCCOCCOCCOCCOCCO1 [18-crown-6 ether] (Biolog plate: PM20, well positions: D9-12)",2.22 ± 0.31
20,"CCN1CCN(C(=O)N[C@@H](C(=O)N[C@@H]2C(=O)N3C(C(=O)O)=C(CSc4nnnn4C)CS[C@H]23)c2ccc(O)cc2)C(=O)C1=O [cefoperazone] (Biolog plate: PM17, well positions: G9-12)",2.11 ± 0.69
